Many of the other results were omitted from the sample, so hits are more common in it than they were.
VACV E9 pol inh = vaccinia E9 polymerase processive synthesis inhibitors, primary screen, biochemical, absorbance; Vaccinia virus DNA polymerase (E9) processive complex; in vitro processive DNA synthesis, absorbance read-out; stronger effect = lower value; normalized absorbance, % (no concentration beside the values); 0.94% of 46,000 active; AID 493162, 2011; in the data active = normalized absorbance mostly below about 85%, no sharp cut-off; inactive = mostly above about 86%
Of the large screens only hits and unclear results are named; the others gave an inactive call.

Cc1cc(NC(=O)CC(c2ccccc2)c2ccccc2)no1	none
COC(=O)c1ccc(C2N(Cc3ccc(F)cc3)CCCN2Cc2ccc(F)cc2)cc1	none
O=C(COc1ccc2ccccc2c1)NCc1ccc2c(c1)OCO2	none
CC(C(=O)O)N1C(=O)/C(=C/c2ccccc2Cl)SC1=S (stereo unspecified)	none
COc1ccc(Nc2cc(C(F)(F)F)ccc2Cl)c(C(=O)O)c1	VACV E9 pol inh 60
COc1cc2c(cc1OC)C(COc1cc(C)cc(C)c1)NCC2 (stereo unspecified)	none
CC(C)(C)NC(=O)N1CCN(c2nc(-c3ccccc3)ns2)CC1	VACV E9 pol inh 66
CCNc1nc(SCC(=O)NC(=O)NCc2ccccc2)nc2sc3c(c12)CCN(C)C3	none
Cc1ccc(-n2cc(C(=O)c3cc(C)ccc3O)cc(C#N)c2=O)cc1	none
NS(=O)(=O)c1ccc2c3c(cccc13)C(=O)N2	none
O=C(Cn1c(=O)n(CC(=O)NC2CCCC2)c(=O)c2ccccc21)Nc1ccc(Br)cc1	none
O=C(O)/C=C\C(=O)N1CCN(c2nc(-c3ccccc3)ns2)CC1	none
OCc1cn(-c2ccccc2)nc1-c1cccs1	none
COc1ccccc1/C=C1\SC(=S)N(c2ccccc2)C1=O	none
C=CCn1nnnc1SCC(=O)c1ccc(OC)cc1	none
O=C1N/C(=N\O)S/C1=C/c1ccc(O)cc1	VACV E9 pol inh 84
CCSC1=N/C(=C\c2cc(Br)c(OC(C)=O)c(OC)c2)C(=O)S1	none
O=C1NC(=Nc2ccccc2)S/C1=C\c1ccccc1	none
O=C(NCC1CCCO1)c1cc2sc3ccccc3c2s1 (stereo unspecified)	VACV E9 pol inh 66
CC1CCCN(CCCNC(=O)C2CCCN(c3ncnc4c3nc3n4CCCCC3)C2)C1 (stereo unspecified)	none
Cc1ccc(-n2nnnc2-c2nc3ccccc3s2)cc1	none
Nc1sc2c(c1C(=O)c1ccccc1)CCCC2	none
COc1ccc(N=c2cc(-c3ccc(OC)cc3)oc3ccc(O)cc23)cc1	VACV E9 pol inh 63
COc1ccc(-c2cc(=O)c3cc(OC(=O)Cc4ccccc4)ccc3o2)cc1	none
O=C(O)c1c(-c2ccccc2)oc2ccc(OCc3ccc(Cl)cc3)cc12	none
Cc1ccsc1C=Nc1ccccc1C(=O)c1ccccc1	none
Nc1ccc(-c2nc3cc(Cl)ccc3o2)c(O)c1	none
O=Nc1c(-c2c(O)[nH]c3ccccc23)[nH]c2ccccc12	VACV E9 pol inh 83
CCN(CC)C(=O)c1cc(-c2ccco2)nc2ccccc12	none
CN(C)CCc1cc2c(c3c1ccc1ccccc13)OCO2	VACV E9 pol inh 11
O=C1CC(c2nnc(-c3ccccc3)o2)CN1c1ccccc1 (stereo unspecified)	none
CN(C)CCNc1cc(-c2ccncc2)nc2ccccc12	none
Cc1ccc(S(=O)(=O)c2ccc(NN)cc2)cc1	none
O=C(O)CN1CCC(c2ccccc2)CC1	none
COc1cccc(N2CCN(C(=O)c3cc4c(Cl)nc5ccc(C)cc5c4s3)CC2)c1	none
Cc1ccc(-n2c(C)nnc2SCC(=O)N(c2ccccc2)C(C)C)cc1	none
CCCOc1ccc2oc(=O)c3c(c2c1)CCCN3C(=O)CN1CCCc2ccccc21	none
CCCC(C(=O)O)N1C(=O)/C(=C/c2ccccc2Cl)SC1=S (stereo unspecified)	VACV E9 pol inh 56
COc1ccc(C(=O)Nc2ccc3nc(N4CCN(c5ncccn5)CC4)cc(C)c3c2)c(OC)c1	none
COC(=O)C1CCC(C(=O)O)C1(C)C (stereo unspecified)	none
C=C(NCc1ccco1)c1ccc(Cl)cc1	none
c1ccc(-c2nc(NCc3cccnc3)c3ccccc3n2)cc1	none
O=C(CC(SCc1ccc(Cl)cc1)C(=O)O)c1ccc(Cl)cc1 (stereo unspecified)	none
Oc1c(Br)cc(Br)cc1C=Nc1ccccc1F	VACV E9 pol inh 81
O=C1c2c(O)ccc(O)c2C(=O)c2c(NCCNCCO)ccc(NCCNCCO)c21	VACV E9 pol inh 7.8
O=C(NCC1CCCO1)c1cc2c(s1)CCC2 (stereo unspecified)	none
O=C(c1ccccc1)N1C(=S)C(c2ccccc2)=NC12CCCC2	none
COc1ccc2nc(NC(=O)c3cccnc3)sc2c1	none
Cc1cc(-c2ccccc2N)nc2ccccc12	none
Cc1n[nH]c(C)c1Nc1cnn(C23CC4CC(CC(C4)C2)C3)c(=O)c1Cl	none
Cc1ccn2cc(CNC(=O)c3ccccc3)nc2c1	none
N#Cc1ccccc1N/C=C(\C(N)=S)C(F)(F)F	none
CC(C)c1ccc2[nH]c3c(c2c1)CCC/C3=N\O	none
CCOc1ccccc1-n1c(O)c(/C=C2\C=Nc3ccccc32)sc1=S	none
C=CCN(CC=C)C(=O)c1cccs1	none
c1ccc2nc3c(nc2c1)c1ccccc1n3CCN1CCOCC1	VACV E9 pol inh 65
CN1C(=O)c2ccccc2Sc2ccc(C(=O)O)cc21	none
CCNC(=O)C1CCN(c2nc3c(C)cc(C)cc3s2)CC1	none
CCn1cc(S(=O)(=O)CC(=O)Nc2ccccc2)c2ccccc21	none
Cc1ccc(-c2nc3ccccc3s2)cc1	VACV E9 pol inh 71
CC1CCN(c2ccc(NC(=O)CCC(=O)O)cc2)CC1	none
COc1ccc(C2=C(C#N)C(=O)OC2)cc1	none
O=C1CCC(c2ccccc2)CC1	VACV E9 pol inh 66.5
O=C(COc1ccccc1)OCCN1CCCC1=O	none
Cc1ccc2oc(=O)c3cc(C(=O)NCc4cccs4)sc3c2c1	none
COc1ccccc1OC(C)C(=O)NN (stereo unspecified)	none
CCOC(=O)c1cccc2c1-c1ccccc1C2=O	none
CC1=NN(c2ccccc2)C(=O)/C1=C/c1cn(CC(O)CN2CCCCC2)c2ccccc12 (stereo unspecified)	VACV E9 pol inh 31.9
O=C(Nc1ccccc1)N1CCN(c2ccc(C(F)(F)F)cn2)CC1	none
O=S(=O)(NCCNC/C=C/c1ccc(Br)cc1)c1cccc2cnccc12	VACV E9 pol inh 89.1
CCOc1ccc(-c2nc(=S)[nH][nH]2)cc1	none
O=C(O)c1ccccc1C(=O)N1CCN(C2c3ccccc3-c3ccccc32)CC1	VACV E9 pol inh 74
Cc1nc2c(-c3ccc(Cl)cc3)c(C(F)(F)F)[nH]n2c(=O)c1Cc1ccccc1	none
O=C1Nc2ccc(S(=O)(=O)N(CCO)CCO)c3cccc1c23	none
Cc1cc(NCCN2CCCCC2)c2ccc3ccccc3c2n1	VACV E9 pol inh 22
CN(CC(O)Cn1c2ccccc2c2ccccc21)S(C)(=O)=O (stereo unspecified)	none
Cn1c(SCc2ccccc2)nc2c([nH]c3ccccc32)c1=O	none
Cc1cc(C(=O)N2CCN(C3c4ccccc4-c4ccccc43)CC2)c(C)o1	none
CCOC(Cn1c(C(C)O)nc2ccccc21)OCC (stereo unspecified)	none
Cc1ccc2nc(NC(=O)C(Cc3ccccc3)NC(=O)OCc3ccccc3)sc2c1 (stereo unspecified)	none
[O-][n+]1ccccc1SC/C=C/c1ccccc1	none
Cc1nnc(C)n1/N=C/C=C\c1ccco1	none
Cc1ccccc1NC1=NC(C)(C)CS1	none
CCOC(=O)c1cccc2c1-c1ccccc1/C2=N/O	none
CO[C@@]1(NC(=O)C(C(=O)O)c2ccc(O)cc2)C(=O)N2C(C(=O)O)=C(CSc3nnnn3C)CO[C@@H]21 (stereo partly specified)	VACV E9 pol inh 8.0
O=C(NCc1ccc(Cl)cc1)C1(NS(=O)(=O)c2cccc3cccnc23)CCCCC1	none
CCN(CC)CC#CCN1c2ccccc2Sc2ccccc21	none
CN1C(=O)/C(=C\c2ccccc2)Sc2ccc(C(=O)NC3CCCCC3)cc21	none
CCn1c(=O)n(-c2ccccc2)c(=O)c2c1c1cc(C)ccc1n2C	none
N/N=C1\CCCc2c1[nH]c1ccc(C(=O)NN)cc21	VACV E9 pol inh 46
FC(F)(F)c1nc(NCc2ccccc2)nc2c1CCCCC2	none
CC(=O)OCC1=C(C(=O)O)N2C(=O)[C@@H](NC(=O)CCCC(N)C(=O)O)C2SC1 (stereo partly specified)	none
CCOc1ccc(-c2nc3ccc(-c4nc5ccc(N6CCN(C)CC6)cc5[nH]4)cc3[nH]2)cc1	VACV E9 pol inh 23
CC(C)(CO)NC(=O)c1ccc(Cl)cc1Cl	none
CC(C)CNC(=O)c1cc(-c2ccccc2O)no1	none
COc1ccc2c3c1CCCN3CCC2	none
CN(C)CC(O)Cn1c2ccc(Br)cc2c2cc(Br)ccc21 (stereo unspecified)	VACV E9 pol inh 27
CC(C)c1ccc(NC(=O)c2cccnc2Cl)cc1	none
COC(=O)c1cccc(NC(N)=S)c1	none

From PubChem BioAssay
